# Assay outcomes: PubChem, National Center for Advancing Translational Sciences (NCATS)
# An excerpt weighted towards active compounds, which were near 3.4% of everything screened.
# AmpC no deterg = qHTS Inhibitors of AmpC Beta-Lactamase (assay without detergent); AmpC nitrocefin hydrolysis, absorbance 480 nm, 0.0001% Triton; P00811; AID 485341, 2010; hit rate 0.52% among 330,000; Potency, µM (titrated, usually from 57.1 µM), for the others: at the highest dose activity change, negative = inhibition, usual class: inhibitors;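 also: plate controls were no compound for no effect and no enzyme for full effect; nearly all actives have a fitted effect of over 20% in size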
# Target sequence (P00811 whole entry, looked up): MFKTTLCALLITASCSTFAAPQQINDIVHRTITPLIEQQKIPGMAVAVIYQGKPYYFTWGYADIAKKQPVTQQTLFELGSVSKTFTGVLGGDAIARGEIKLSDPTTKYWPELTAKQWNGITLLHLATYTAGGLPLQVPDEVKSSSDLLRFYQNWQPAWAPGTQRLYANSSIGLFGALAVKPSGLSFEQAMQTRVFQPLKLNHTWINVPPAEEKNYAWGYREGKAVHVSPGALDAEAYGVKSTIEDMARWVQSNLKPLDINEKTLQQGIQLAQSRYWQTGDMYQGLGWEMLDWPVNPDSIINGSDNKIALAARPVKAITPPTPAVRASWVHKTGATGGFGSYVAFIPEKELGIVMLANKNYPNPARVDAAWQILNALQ
#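 20 mM phosphate pH 7.0 + 0.01% (detergent screen) or 0.0001% Triton X-100; 5.3 nM AmpC reagent; cpd preinc 15 min RT; nitrocefin (800 uM stock) to start; A480 q20 s × 4 min; Activity was normalised to no-enzyme and no-compound control wells.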
# AmpC detergent = qHTS Inhibitors of AmpC Beta-Lactamase (assay with detergent). AmpC hydrolysis of nitrocefin, absorbance 480 nm, 0.01% Triton. Potency, µM (doses to about 114 µM), for the others: at the highest dose activity change, negative = inhibition, most hits filed as inhibitors. AID 485294, 2010. hit rate 0.041% among 370,000;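 also: 0% = no-compound wells and -100% = no-enzyme wells; nearly all actives have a fitted effect of over 25% in size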
#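 20 mM phosphate pH 7.0 + 0.01% (detergent screen) or 0.0001% Triton X-100; 5.3 nM AmpC reagent; cpd preinc 15 min RT; nitrocefin (800 uM stock) to start; A480 q20 s × 4 min; Activity was normalised to no-enzyme and no-compound control wells.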
# RE007 growth inh = qHTS Assay for Inhibitors of the HIV-1 protein Vpr; S. pombe RE007 Vpr strain, BacTiter-Glo ATP luminescence, 24 h; Potency, µM (highest dose often 92.2 µM), inactives show at the highest dose activity change, negative = less growth, most hits filed as inhibitors; hit rate 0.21% among 360,000; AID 651644, 2012; active = well fitted falling curve with a large enough effect; inconclusive = small, poorly fitted or top-dose-only effect; inactive = no such curve, though single readings can be large or run the other way; also: nearly all actives have a fitted effect of over 50% in size
#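 Fission yeast RE007 carrying one integrated HIV-1 vpr copy, seeded at OD 0.01 in PMG+AL medium with 23 nL pinned compound. Grown 24 h at 30 degrees; viability read by BacTiter-Glo luminescence after 5 min.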
# Sm TGR block = qHTS Assay for the Inhibitors of Schistosoma Mansoni Peroxiredoxins; Schistosoma mansoni thioredoxin glutathione reductase (TGR), Q962Y6; hit rate 3% among 360,000; Potency, µM (highest dose often 114 µM), inactives show top-dose activity change, negative = inhibition, most hits filed as inhibitors; purified TGR, DTNB reduction, TNB absorbance 405 nm; also: nearly all actives have a fitted effect of over 60% in size
#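 TGR 20 nM + NADPH 100 uM (dispensed conc.), cpd preinc 15 min RT; start with NADPH (500 uM addition) then DTNB (15 mM addition). Kinetic TNB absorbance, 405 nm filter. Four-parameter Hill fit across titration.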
# Giardia FBPA inh-1 = qHTS Assay for Inhibitors of Fructose-1,6-bisphosphate Aldolase from Giardia Lamblia | A8B2U2 | purified Giardia FBPA | Potency, µM (highest dose often 59.6 µM), for inactives: at the highest dose activity, negative = inhibition, usual class: inhibitors | hit rate 0.71% among 290,000; also: nearly all actives have a fitted effect of over 55% in size
#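 40 nM FBPA preincubated 10 min at RT with compound (up to 57.5 uM final), then substrate plus GAPDH/TPI/NAD/arsenate coupling and diaphorase/resazurin added. Fluorescence read after 20 min at RT, 525/598 nm.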
# Giardia growth = qHTS Assay for Inhibitors of Fructose-1,6-bisphosphate Aldolase from Giardia Lamblia: Giardia lamblia growth inhibition. hit rate 5% among 1,500. shares compounds with Giardia FBPA inh-1. AID 2785, 2010. Potency, µM (highest dose often 57.5 µM), inactives show at the top dose activity change, negative = inhibition, actives largely listed as inhibitors. Giardia lamblia trophozoite growth inhibition;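 also: trophozoites exposed to compound for 48 h at 37 °C; nearly all actives have a fitted effect of over 70% in size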
# Mammalian tox = qHTS Assay for Inhibitors of Fructose-1,6-bisphosphate Aldolase from Giardia Lamblia: Mammalian cellular toxicity; shares compounds with Giardia FBPA inh-1; mammalian cell viability counter-screen, qHTS; Potency, µM (top dose mostly 57.5 µM), for the others: top-dose viability change, negative = toxicity, actives largely listed as inhibitors; hit rate 4% among 1,500;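 also: Chinese hamster ovary cells used as mammalian cytotoxicity surrogate; viability measured as cellular ATP by luminescence; compound exposure lasted 48 h before reading; nearly all actives have a fitted effect of over 60% in size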
# Giardia FBPA inh-2 = qHTS Assay for Inhibitors of Fructose-1,6-bisphosphate Aldolase from Giardia Lamblia: Primary screen confirmation; hit rate 5% among 1,500; purified Giardia aldolase enzyme activity, qHTS; Potency, µM (highest dose often 57.5 µM), without a hit: at the highest dose activity change, negative = inhibition, actives largely listed as inhibitors; shares compounds with Giardia FBPA inh-1; AID 2787, 2010; also: nearly all actives have a fitted effect of over 45% in size
# Rabbit aldolase = qHTS Assay for Inhibitors of Fructose-1,6-bisphosphate Aldolase from Giardia Lamblia: Rabbit FBPA Selectivity | Potency, µM (doses to about 57.5 µM), for the others: at the top dose activity, negative = inhibition, most hits filed as inhibitors | hit rate 4% among 1,500 | shares compounds with Giardia FBPA inh-1 | Rabbit muscle FBPA enzyme inhibition, selectivity counter-screen; also: nearly all actives have a fitted effect of over 60% in size
# GAPDH coupling = qHTS Assay for Inhibitors of Fructose-1,6-bisphosphate Aldolase from Giardia Lamblia: Coupling assay counterscreen confirmation | hit rate 6% among 1,500 | GAPDH coupling enzyme counterscreen, biochemical, qHTS | Potency, µM (series often up to 57.5 µM), inactives show at the highest dose activity change, negative = inhibition, usual class: inhibitors | shares compounds with Giardia FBPA inh-1; also: nearly all actives have a fitted effect of over 55% in size
# Starred values were filed as active, the others as inactive; ? = inconclusive; . = no result given; [ ] = dose if it differs, or a comment. Unless noted, calls follow the shape of the dose curve; as a rule, active = well fitted curve in the direction sought with a large enough effect; inconclusive = small, poorly fitted or top-dose-only effect, or another doubt; inactive = no such curve, though single readings can be large; an effect the other way counts as inactive or inconclusive. Unless noted, % is scaled to controls: 0 for no effect and ±100 for the full control effect; potency is read from the fitted curve at half-maximal effect.
SMILES,AmpC no deterg,AmpC detergent,RE007 growth inh,Sm TGR block,Giardia FBPA inh-1,Giardia growth,Mammalian tox,Giardia FBPA inh-2,Rabbit aldolase,GAPDH coupling
O=C(CSc1nc2nc(-c3cccs3)cc(C(F)(F)F)c2c(=O)[nH]1)Nc1ccc(F)c(F)c1,-40%,5%,19%,.,15%,.,.,.,.,.
Cc1cc(=O)c2c(O)c(O)ccc2o1,-17%,-1%,-13%,0%,10µM*,63%,11%,?,?,?
CC(N)C(O)c1ccc(O)c(O)c1 (centres undefined),.,.,.,.,-28%,.,.,.,.,.
CC1CCN(S(=O)(=O)c2ccc(C(=O)Nc3nnc(-c4ccco4)o3)cc2)CC1,-32%,-4%,2%,0%,-29%,.,.,.,.,.
CC(=O)Nc1ccc2sc(NC(=O)CN3CCOCC3)nc2c1,-4%,?,5%,-21%,4.5µM*,?,-17%,7%,10%,0%
CCCCN(CC)S(=O)(=O)c1ccc2c(c1)n(C)c(=O)c(=O)n2C,-5%,-1%,9%,-1%,6%,.,.,.,.,.
Cc1ccccc1CC(=O)NC1CCN(C)CC1,-1%,3%,3%,1%,-6%,.,.,.,.,.
CCCOc1ccc(C(=O)NC(=S)Nc2nc(C)c(C(=O)N(C)C)s2)cc1,19%,-2%,-6%,-1%,?,.,.,.,.,.
O=C(CSc1ncccn1)N1CCN(C(c2ccccc2)c2ccccc2)CC1,61%,-10%,2%,4%,0%,.,.,.,.,.
Cc1ccc(NC(=S)c2ccncc2)cc1,-6%,2%,-5%,2%,28µM*,23%,1%,6%,-2%,8%
CCOc1ccccc1NC(=O)C(CC)Sc1nc2ncccc2[nH]1 (centres undefined),.,-1%,.,5%,.,.,.,.,.,.
CSc1ccc(CN(C)CCc2ccccn2)cc1,-2%,-4%,-5%,5%,14µM*,-9%[10.4 µM],3%,1%,0%,5%
COc1ccc(-n2nnc3c(=O)n(CC(=O)NCC4CCCO4)cnc32)cc1 (centres undefined),6%,-21%,-6%,1%,-7%,.,.,.,.,.
Cc1cccc(C(=O)OCCN2CCOCC2)c1,5%,-16%,-4%,6%,14µM*,?,2%,3%,9%,9%
CC(C)CC(=O)N1CCN(Cc2ccc(C(F)(F)F)cc2)CC1,165%,-7%,-1%,8%,32µM*,-23%,-22%,6%,-5%,-13%
CCOc1ccc(NC(=O)c2cccnc2Cl)c([N+](=O)[O-])c1,-17%,-1%,1%,-5%,-3%,.,.,.,.,.
